# LDHA inh – qHTS assay for inhibitors of human lactate dehydrogenase; 0.15% of 480,000 active; purified LDHA, NADH/diaphorase-resazurin fluorescence; stronger effect = lower value; activity change, % (values are at about 110 or 230 µM); L-lactate dehydrogenase A chain (Homo sapiens), P00338; in the data active = activity change below about -30%; inconclusive = mostly about -25% to -30%;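 note: plate controls were DMSO wells for no effect and wells without enzyme for full effect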
#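 Human LDH5 (2 nM) was incubated with 0.06 mM NADH and 0.2 mM pyruvate for 5 min at room temperature in Tris pH 7.4. Remaining NADH was coupled through diaphorase/resazurin, and resorufin fluorescence was read at 0 and 20 min.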
# DT40 TDP1 CPT – qHTS for Inhibitors of human tyrosyl-DNA phosphodiesterase 1 (TDP1): qHTS in cells in presence of CPT | 12% of 420,000 active | chicken DT40 Tdp1-/-;hTDP1 cells + 20 nM CPT, ATP luminescence, 48 h | Potency, µM (top dose mostly 46.2 µM), without a hit: at the top dose activity change, negative = growth inhibition, actives largely listed as inhibitors; note: potency is the fitted concentration of half-maximal effect; nearly all actives have a fitted effect of over 55% in size
#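 Chicken DT40 Tdp1-/- cells complemented with human TDP1, 400 cells/well, exposed to compounds plus 20 nM camptothecin for at least 48 h at 37 C; viability read as ATP content by CellTiter-Glo luminescence.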
# IL-1B inflam inh – qHTS for Inhibitors of Inflammasome Signaling: IL-1-beta AlphaLISA Primary Screen. THP-1 LPS/ATP IL-1B secretion, AlphaLISA, 16 h; stronger effect = lower value. activity change, % at 57.5 µM. 4.7% of 360,000 active. AID 743279, 2014; in the data active = activity change below about -50%; inconclusive = mostly about -30% to -49%
#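 Secreted IL-1B measured by AlphaLISA bead assay after 16 h compound exposure of THP-1 cells; compounds (final up to 57.5 uM) added 1 h before LPS (250 ng/mL) and ATP (1.25 mM) stimulation; lower signal means less secretion.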
# DT40 TDP1 no CPT – qHTS for Inhibitors of human tyrosyl-DNA phosphodiesterase 1 (TDP1): qHTS in cells in absence of CPT; AID 686978, 2013; 15% of 420,000 active; DT40 Tdp1-/- hTDP1 cells, no CPT, ATP luminescence, 48 h; Potency, µM (titrated, usually from 46.2 µM), inactives show at the highest dose activity change, negative = growth inhibition, hits mostly inhibitors; note: potency is the fitted concentration of half-maximal effect; nearly all actives have a fitted effect of over 55% in size
#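 Seeded 400 DT40-hTDP1 cells/well (vehicle DMSO, no 20 nM CPT); pinned compounds; ≥48 hr at 37 °C; CellTiter-Glo luminescence as viability measure.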
# Gal4-VP16 FLuc – VP16 counterscreen qHTS for inhibitors of ROR gamma transcriptional activity. Drosophila S2 Gal4-VP16 UAS-luciferase, luminescence, 20 h. Potency, µM (top dose mostly 53.6 µM), for inactives: at the highest dose activity, negative = inhibition, hits mostly inhibitors. 3.5% of 310,000 active;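 note: Gal4-VP16 expression switched on by copper sulfate through the metallothionein promoter; potency is the fitted concentration of half-maximal effect; nearly all actives have a fitted effect of over 50% in size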
# RORg inh – qHTS for inhibitors of ROR gamma transcriptional activity; Nuclear receptor ROR-gamma (Mus musculus), P51450; Drosophila S2 Gal4-RORgamma UAS-luciferase reporter, 20 h; Potency, µM (highest dose often 53.6 µM), inactives show at the top dose activity change, negative = inhibition, hits mostly inhibitors; 5.4% of 310,000 active; note: potency is the fitted concentration of half-maximal effect; nearly all actives have a fitted effect of over 60% in size
# Target sequence (P51450 whole entry, looked up, the tested form may be a part): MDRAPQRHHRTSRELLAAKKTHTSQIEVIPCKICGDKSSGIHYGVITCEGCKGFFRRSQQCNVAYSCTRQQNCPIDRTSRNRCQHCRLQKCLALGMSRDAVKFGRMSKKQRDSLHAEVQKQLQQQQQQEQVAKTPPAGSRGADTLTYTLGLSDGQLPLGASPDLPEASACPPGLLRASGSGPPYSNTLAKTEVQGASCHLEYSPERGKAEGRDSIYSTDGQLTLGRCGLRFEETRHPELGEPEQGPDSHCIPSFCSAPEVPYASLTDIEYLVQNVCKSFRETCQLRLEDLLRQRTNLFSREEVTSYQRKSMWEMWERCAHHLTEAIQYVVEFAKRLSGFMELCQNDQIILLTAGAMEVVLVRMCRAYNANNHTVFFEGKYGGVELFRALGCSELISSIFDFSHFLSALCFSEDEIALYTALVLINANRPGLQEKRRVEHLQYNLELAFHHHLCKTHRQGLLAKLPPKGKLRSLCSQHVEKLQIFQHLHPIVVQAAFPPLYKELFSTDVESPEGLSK
#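 Compounds are pin-transferred onto Drosophila Schneider cells expressing a copper-inducible Gal4–ROR gamma transactivation domain fusion. After 1 hr, copper sulfate is added to 700 uM final; luciferase is read 20 hr later.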
# The depositor's hits bear a star; u = inconclusive; x = no result shown; [ ] = remark or other dose. Compounds with a hit are over-represented: about 18% of the library has one in this group of screens. Unless noted, calls come from the whole dose curve; as a rule, active = well fitted curve in the direction sought with a large enough effect; inconclusive = small, poorly fitted or top-dose-only effect, or another doubt; inactive = no such curve, though single readings can be large; an effect the other way counts as inactive or inconclusive. Unless noted, % is set by controls: 0 for no effect and ±100 for the full control effect.
SMILES,LDHA inh,DT40 TDP1 CPT,IL-1B inflam inh,DT40 TDP1 no CPT,Gal4-VP16 FLuc,RORg inh
Cc1cc(C)c2cccc(N)c2n1,29,-5%,22,-5%,2%,0%
COc1cccc(CNC(=O)C(c2ccccc2)c2ccccc2)c1,-3,x,x,x,x,x
O=C(CSc1nnc(CNC(=O)c2cccs2)o1)c1ccc(Cl)cc1,5,21µM*,-58*,u,-9%,-3%
Cc1cccc(OCC(=O)Nc2c(C(=O)N3CCN(c4ccccc4)CC3)oc3ccccc23)c1,0,u,x,23µM*,x,x
CC(C)C(N)c1ccccc1 (stereo unspecified),2,x,x,x,x,x
S=C(N/N=C1\CCCCC1C1CCCCC1)Nc1ccccc1 (stereo unspecified),-7,x,x,x,x,x
COc1ccccc1C(=O)N/N=C/c1ccc2c(c1)OCO2,-2,-2%,-1,-15%,21%,10%
COc1ccc(C(CNC(=O)COc2ccc(F)cc2Br)N2CCCC2)cc1 (stereo unspecified),-14,u,-54*,u,u,1%
Cc1ccc(C(=O)Nc2ccc3oc(-c4ccc(F)cc4)nc3c2)cc1,-2,x,x,x,x,x
CCc1cccc(NC(=O)C(Cc2ccccc2)NS(=O)(=O)c2cccs2)c1 (stereo unspecified),2,u,x,18µM*,x,x
N#C/C(=C(/O)c1cccc2ccccc12)c1nc2ccccc2[nH]1,-1,x,x,x,x,x
CC1CCC(=NO)CC1 (stereo unspecified),8,x,x,x,x,x
CCCN1C(=O)c2cc(C(=O)NCc3ccc(C)cc3)nn2CC1(C)C(=O)NC1CCCC1 (stereo unspecified),1,x,x,x,x,x
COc1ccccc1-c1cc(-c2ccccc2)nc(SC(C(N)=O)c2ccccc2)c1C#N (stereo unspecified),-2,u,15,23µM*,u,11µM*
Cc1ccc(N2CCN(CC(O)COc3cccc(C)c3)CC2)cc1 (stereo unspecified),-1,23µM*,3,u,-15%,9%
O/N=C1/CC/C(=N\O)c2nn(-c3ccccc3)nc21,3,15µM*,-65*,9.2µM*,-5%,12%
COc1ccc(Nc2oc(COc3ccccc3F)nc2C#N)cc1,1,u,-2,13µM*,6%,0%
Cc1cc(OC(C)C(=O)NCCCN(C)C)c2c(C)c(C)c(=O)oc2c1 (stereo unspecified),9,x,x,x,x,x
CCOC(=O)c1cnc(N2CCN(Cc3ccccc3)CC2)c2ccccc12,3,x,x,x,x,x
CC1CCN(S(=O)(=O)c2cc(C(=O)N3CCN(c4cccc(Cl)c4)CC3)n(C)c2)CC1,-3,u,x,18µM*,x,x
CC(C)NC(=S)NC(c1ccccc1)(c1ccccc1)c1ccccc1,4,u,-1,23µM*,3.2µM*,u
O=S(=O)(Nc1ccc(F)cc1)c1ccc(-c2cnc(C3CC3)o2)cc1,-1,x,x,x,x,x
CN(C)S(=O)(=O)Nc1cccc(NC(=O)CC23CC4CC(CC(C4)C2)C3)c1,-2,-26%,-73*,-24%,-4%,74%
Cc1ccc(C)c(N2CCN(C(=O)Cn3c(=O)oc4cc(S(=O)(=O)N5CCCC5)ccc43)CC2)c1,-7,16µM*,30,12µM*,-9%,u
CSc1ccccc1OCc1cc(C(=O)N2CCN(c3ccccc3)CC2C)no1 (stereo unspecified),1,u,11,u,-5%,36%
SMILES,LDHA inh,DT40 TDP1 CPT,IL-1B inflam inh,DT40 TDP1 no CPT,Gal4-VP16 FLuc,RORg inh
CCOc1ccccc1NC(=O)CCc1ccc(-c2ccc(C)cc2)o1,-8,x,x,x,x,x
CCOC(=O)c1cc(-c2ccc(OC)cc2)nc2c1c(C)nn2CCC(N)=S,-3,u,u,u,u,4.5µM*
O=C(c1ccco1)N1N=C(c2ccc(Cl)cc2)CC1c1ccc2nccnc2c1 (stereo unspecified),-2,x,x,x,x,x
O=[N+]([O-])c1cc(-c2nc(-c3ccccc3)no2)ccc1N1CCCCC1,-1,-17%,x,u,x,x
Cc1cc(NC(=O)CSc2nc3cc(Cl)ccc3o2)no1,-2,4.6µM*,46,2.6µM*,-22%,13µM*
OC(COc1ccc2cc(Br)ccc2c1)CN1CCCC1 (stereo unspecified),4,u,-5,23µM*,u,14%
C1=Nc2c(Nc3ccccc3)ncnc2Oc2ccccc21,-9,9.2µM*,-24,10µM*,9%,5%
O=C1Nc2ccccc2/C1=C\C(=O)c1ccccc1,-19,2.9µM*,-21,2.1µM*,u,13µM*
Cc1c(CC(=O)Nc2nc3ccccc3[nH]2)c(=O)oc2c(C)c(O)ccc12,-1,x,x,x,x,x
CCSc1nc(-c2ccccc2)nc2c1CCCC2,-4,u,13,u,-15%,5%
Cc1cccc(NC(=O)c2nc[nH]c2C(=O)NC[C@H](C)O)c1,-3,-20%,-28,u,x,x
COc1ccc2c(c1)OC[C@H]1c3cc4c(cc3O[C@@H]21)OCO4,x,-31%[9.04 µM],x,-15%[9.04 µM],11%,30%
Cc1nc(SCC(=O)NC(C)C(C)C)n(C2CCCC2)c1C (stereo unspecified),4,x,x,x,x,x
COC1=C(c2ccccc2)C(=O)c2ccccc2C1=O,21,23µM*,-169*,16µM*,-18%,-16%
Cc1ccc2cc(C3CC(c4ccco4)=NN3C(=O)CCC(=O)O)c(Cl)nc2c1 (stereo unspecified),-5,u,-5,16µM*,u,-9%
CCN(CC)S(=O)(=O)c1ccc2oc(SCc3ccc(F)cc3)nc2c1,0,u,-6,21µM*,u,u
COc1ccc(CN(C)S(=O)(=O)c2nnc(NC(=O)c3ccccc3OC)s2)cc1OC,-3,u,9,u,-15%,-15%
CCn1cc(C(=O)NCCc2ccc(OC)c(OC)c2)c(=O)c2cc(S(=O)(=O)N3CCOCC3)ccc21,1,u,-18,18µM*,-2%,35%
COC(=O)c1cc(Cl)ccc1N,5,x,x,x,x,x
